aSyn UTR act: Activators via SNCA 5'UTR binding, MLPCN. 7.1% of 300,000 active. alpha-synuclein 5'UTR reporter, activators screen. activity score, % (tested at 7.5 µM), hits read low; in the data active = activity score below about -60%
Large screens that a line does not name were inactive. Only a sample is shown.

Cc1cc(C)cc(N=c2c([N+](=O)[O-])nn(-c3cccc(Cl)c3)n2O)c1	aSyn UTR act -65.5
COc1cccc(C(=O)Nc2ccc3[nH]ncc3c2)c1	aSyn UTR act -75.8
COc1ccc(N=C2C(=Nc3ccc(OC)cc3)N(c3ccccc3)C(=S)N2C(=O)c2ccc(Cl)cc2)cc1	aSyn UTR act -200.4
COc1ccc(NC(=O)c2ccc(Oc3ncccn3)cc2)cc1	aSyn UTR act -84.1
CCC(C)(C)c1nnc(NC(=O)c2cccc([N+](=O)[O-])c2)s1	aSyn UTR act -146.7
CC(C)C[C@H](NC(=O)c1nc[nH]c1C(=O)N[C@@H](CC(C)C)C(=O)OC(C)(C)C)C(=O)OCc1ccccc1	none
Cc1ccc(NC(=O)N/C=C/c2ccc(Cl)cc2)cc1	aSyn UTR act -94.3
COc1ccc(N2CCN(C(=O)c3ccc4nc(N5CCCCC5)sc4c3)CC2)cc1	aSyn UTR act -192.1
c1cc(-c2cccs2)nc(-c2cccs2)c1	aSyn UTR act -104
CCOC(=O)c1ccc(NC(=S)Nc2ccc(Br)cc2N)cc1	aSyn UTR act -114
CCc1c(C(=O)Nc2ccc(C)c(C)c2)[nH]c(C)c1C(C)=O	aSyn UTR act -146
Cc1ccc(NC(=O)N/C=C/c2ccccc2)cc1	aSyn UTR act -92.0
CC(Oc1ccc(Cl)cc1Cl)C(=O)Nc1cccc(O)c1 (centres undefined)	aSyn UTR act -62.4
O=C(Nc1nnc(-c2ccccc2)o1)C1CCCCC1	aSyn UTR act -63
COc1nc(C)ccc1-c1noc(-c2cccnc2)n1	aSyn UTR act -106
C/C(=N\Nc1ccc(C(F)(F)F)cn1)c1ccncc1	aSyn UTR act -148
COC(=O)c1sccc1NC(=O)c1ccc(Br)s1	aSyn UTR act -67
O=C(Sc1cccc2cccnc12)c1ccccc1Br	aSyn UTR act -242
O=C(Nc1ccc(Br)cc1)c1cnccn1	aSyn UTR act -94
CCc1ccc(NC(=O)c2ccccc2NC(=O)C2CCCO2)cc1 (centres undefined)	aSyn UTR act -244
Cc1cccc(NC(=O)c2cc(-c3cc(C)ccc3O)n[nH]2)c1	aSyn UTR act -227
Cc1c(C(=O)N2CCCCC2)oc2ccc(Br)cc12	aSyn UTR act -137.7
O=C(N/N=C/c1cc([N+](=O)[O-])ccc1O)c1ccc(COc2ccc3c(c2)CCC3)o1	none
COc1ccc(-c2cc(-c3ccc(Cl)cc3)n[nH]2)c(O)c1	aSyn UTR act -202
CCOC(=O)c1nc(NNC(=O)c2ccc([N+](=O)[O-])cc2)sc1C	none
CS(=O)c1nc(-c2ccc(Br)cc2)cc(-c2ccccc2)c1C#N (centres undefined)	none
COc1ccc(-c2csc(NC(=S)NC(=O)/C=C/c3ccco3)n2)cc1Br	none
COc1ccc(C(=O)Nc2ccc3c4c(cccc24)CC3)cc1	aSyn UTR act -84
O=C(Nc1ccc(N2CCOCC2)cc1)c1cn2ccccc2n1	none
Cc1ccc(C2NC(=O)c3ccccc3N2)s1 (centres undefined)	aSyn UTR act -168.1
C=CCc1cccc(C=Nc2cc(Br)ccc2O)c1O	aSyn UTR act -110.1
O=[N+]([O-])c1ccccc1S(=O)(=O)c1ccccc1	aSyn UTR act -79
Cc1ccc(-c2cc(C(=O)N/N=C/c3c(C)nn(C)c3C)c3ccccc3n2)cc1C	aSyn UTR act -73.0
CCCC(=O)Nc1ccc(-c2cn3cccnc3n2)cc1	aSyn UTR act -85.2
CC(C)(C)C(=O)Nc1nc(-c2ccccc2)ns1	aSyn UTR act -145.6
CN(C)/C=N/c1sc2c(c1C#N)CCCC2	aSyn UTR act -80
COc1cccc(CNc2ccccn2)c1O	aSyn UTR act -99.9
COCCCNC(=S)NC(=O)c1ccc(C)cc1	aSyn UTR act -125
COc1ccc2c(c1)C(C)=CC(C)(C)N2S(=O)(=O)c1ccc(Br)cc1	aSyn UTR act -86
Cc1cccc(NC(=S)NCc2ccccn2)c1	aSyn UTR act -76.7
O=C(c1ccc(COc2ccc(Cl)cc2)cc1)N1CCCCC1	aSyn UTR act -85
COc1ccc(Nc2cc(C)nc(N)n2)cc1	aSyn UTR act -64
Cc1oc2c(cc(NS(=O)(=O)c3ccc4c5c(cccc35)C(=O)N4)c3ccccc32)c1C(=O)OC(C)C	aSyn UTR act -68.8
COc1ccc(Nc2ncnc3sc(C)cc23)c(OC)c1	aSyn UTR act -82.1
COc1ccc(Nc2nc(-c3sc(C)nc3C)cs2)c(OC)c1	aSyn UTR act -123.6
Fc1ccc(C(CCCn2nnc(-c3cccnc3)n2)c2ccc(F)cc2)cc1	aSyn UTR act -103
CCCCOc1ccc(N(CC(=O)NCc2ccccc2)C(=O)c2csnn2)cc1	aSyn UTR act -69.3
CCOc1ccc(/C=C/C(=O)Nc2cccc(C(C)=O)c2)cc1	aSyn UTR act -151
Cc1cc(C(=O)COC(=O)c2ccc[nH]c2=O)c(C)n1C1CC1	aSyn UTR act -99.1
NC(=O)CSc1nnc(-c2ccc3c(c2)OCO3)o1	aSyn UTR act -91
CC(C)(C)c1ccc(C(=O)c2cn[nH]c2-c2ccccc2O)cc1	aSyn UTR act -134
COc1cc(CO)ccc1OCc1ccc(Cl)nc1	aSyn UTR act -102
CC1CCc2sc(C(=O)NC(C)C3CCCO3)cc2C1 (centres undefined)	aSyn UTR act -96.1
CCOc1ccc(NC(=O)Nc2ccc3nccnc3c2)cc1	aSyn UTR act -95.8
O=C(CCc1ccccc1)NNc1cc(N2CCCCC2)nc(N2CCCCC2)n1	none
O=C1C2C3CCC(C3)C2C(=O)N1c1ccc(OS(=O)(=O)c2ccccc2)cc1 (centres undefined)	aSyn UTR act -178
COCc1cc(C)nc(SCC(=O)Nc2nc(C)cs2)c1C#N	none
O=C(/C=C/c1ccco1)Nc1ccc(-c2nc3ccccc3[nH]2)cc1	none
CCOc1ccc(-n2c(SCc3ccc([N+](=O)[O-])cc3)nnc2-c2ccccc2)cc1	none
CCOC(=O)c1csc(Nc2nc3ccc(F)cc3s2)n1	aSyn UTR act -82
COc1cccc(NC(=O)c2cccc(C)c2[N+](=O)[O-])c1	aSyn UTR act -76
Cc1nonc1NC(=O)c1oc2ccc(F)cc2c1C	aSyn UTR act -72.8
CC(C)Sc1nc(NCc2ccco2)c2c3c(sc2n1)COC(C)(C)C3	aSyn UTR act -84.9
Cc1cc2ncc(-c3ccc(Cl)cc3)c(N)n2n1	aSyn UTR act -117
Cc1ccnc(NC(=O)Nc2ccc(F)cc2)c1	aSyn UTR act -86
Cc1cc(N2CCOCC2)nc2cc(O)ccc12	aSyn UTR act -136
CCCc1ccc2oc(C(=O)N(C)Cc3nccs3)c(C)c2c1	aSyn UTR act -148.8
COc1ccc(OCc2cc(C(=O)NC(C)c3csc(C)n3)no2)c(Cl)c1 (centres undefined)	aSyn UTR act -119
COc1ccccc1N=C1NC(=O)/C(=C/c2ccc(N(C)C)cc2)S1	aSyn UTR act -194.2
O=C(C1COc2ccccc2O1)N1CCc2ccccc21 (centres undefined)	aSyn UTR act -106
CC1=CN2C(=N)/C(=C/c3ccc(C)o3)C(=O)N=C2S1	aSyn UTR act -80
O=C(Nc1ccc(F)cc1F)c1csc(-c2ccccc2)n1	aSyn UTR act -95
O=c1cc(/C=C/c2c(F)cccc2Cl)[nH]c2ccccc12	aSyn UTR act -102
CC1=CN2C(=N)/C(=C/c3ccc(Sc4ccc(C)cc4)o3)C(=O)N=C2S1	aSyn UTR act -78
Cn1c(/C(C#N)=C(\O)c2ccc([N+](=O)[O-])s2)nc2ccccc21	aSyn UTR act -115
COCc1nn2c(N)c(-c3ccccc3)cnc2c1-c1ccccc1	aSyn UTR act -106
COc1cc(CNc2ccc(CNc3ncn[nH]3)cc2)ccc1OCc1ccccc1	aSyn UTR act -116.7
Cc1cccnc1Nc1nc(-c2ccc(O)c(O)c2)cs1	aSyn UTR act -232
Cc1ccc(-n2c(C)c(C)c3c(NCCO)ncnc32)cc1	aSyn UTR act -106.6
Cc1ccc(-n2nnnc2Sc2ccc(S(=O)(=O)NCCN(C)C)cc2[N+](=O)[O-])cc1	aSyn UTR act -93.2
Cn1nc(-c2ccccc2)cc1NC(=O)C1CCCCC1	aSyn UTR act -70
O=C(Cc1ccc2c(c1)CCCC2)Nc1ccc2ccccc2c1	aSyn UTR act -160.5
CN(C(=O)Nc1ccc(Cl)cc1Cl)C1CCCC1	aSyn UTR act -118
Cc1cc(C(=O)CS(=O)(=O)c2ccc(F)cc2)cc(C)c1O	aSyn UTR act -80
Cc1ccc(-n2cnc3cc(NCc4cccs4)ccc32)cc1	aSyn UTR act -93.8

Compound activity (PubChem)
